Hits are enriched below; roughly 6.3% of the tested compounds scored in any of these assays.
VP16 counter – counter-screen for ROR gamma inhibitors: Gal4-VP16 reporter; Potency, µM (doses to about 53.6 µM), without a hit: at the highest dose activity, negative = inhibition, most hits filed as inhibitors; Drosophila S2 Gal4-VP16 UAS-luciferase, luminescence, 20 h; hit rate 3.5% among 310,000; AID 2546;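 note: Gal4-VP16 expression switched on by copper sulfate through the metallothionein promoter; % is set by controls: 0 for no effect and ±100 for the full control effect; nearly all actives have a fitted effect of over 50% in size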
ATXN2 expr inh – inhibitors of ATXN2 expression. HEK-293 ATXN2-luciferase reporter, luminescence, 24 h. Potency, µM (series often up to 57 µM), for inactives: at the top dose activity change, negative = inhibition, usual class: inhibitors. hit rate 0.72% among 360,000; note: % is set by controls: 0 for no effect and ±100 for the full control effect; nearly all actives have a fitted effect of over 55% in size
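qHTS (up to 57 uM final) was run with 24 h compound exposure of reporter cells at 37 °C. Each well was multiplexed: SteadyGlo luminescence measured ATXN2-luciferase expression after a fluorogenic Gly-Phe-AFC viability readout (25 uM final).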
TGFb SMAD3 inh – blocks TGF-b signaling | HepG2 CAGA-GFP TGF-b/SMAD3 reporter, GFP fluorescence, 18 h; TGF-beta stimulated, 500 pg/mL final | hit rate 1.2% among 410,000 | Potency, µM (doses to about 46.1 µM), for the others: top-dose activity, negative = inhibition, most hits filed as inhibitors; note: % is set by controls: 0 for no effect and ±100 for the full control effect; nearly all actives have a fitted effect of over 65% in size
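Inhibition was scored as loss of TGF-beta-induced (500 pg/mL final, 18 hours, 37 degrees C) GFP in HEPG2 cells carrying a CAGA-GFP reporter, in DMEM with 1% FBS. Well GFP was summed per cell; Activity was normalised to unstimulated and stimulated DMSO wells, then concentration-response fitting.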
HepG2 tox – kills HepG2 cells in TGF-b inhibitor counter-screen. HepG2 CAGA-GFP viability, ATP luminescence, 18 h. Potency, µM (highest dose often 46.1 µM), for the others: at the highest dose activity change, negative = cytotoxicity, usual class: cytotoxic. hit rate 0.76% among 410,000. AID 588856
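HepG2 CAGA-GFP cells (1000/well, DMEM with 1% FBS) received compound, then TGF-beta at 500 pg/mL final, and were incubated 18 hours at 37 degrees C. Viability was read by CellTiter-Glo luminescence. Media-only wells were set as complete cell-killing and DMSO as no toxicity.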
S2 tox – reduces viability in counter-screen for ATXN expression inhibitors; S2 cells (HEK-293 line with an ATXN2-luciferase reporter) viability, CellTiter-Fluor protease fluorescence, 24 h; Potency, µM (series often up to 56.7 µM), most hits filed as cytotoxic; hit rate 0.49% among 400,000; AID 651635; note: nearly all actives have a fitted effect of over 40% in size
RORg inh – blocks mouse ROR gamma transcriptional activity. P51450. Drosophila S2 Gal4-RORgamma UAS-luciferase reporter, 20 h. Potency, µM (top dose mostly 53.6 µM), for the others: at the highest dose activity change, negative = inhibition, actives largely listed as inhibitors. hit rate 5.4% among 310,000. AID 2551; note: % is set by controls: 0 for no effect and ±100 for the full control effect; nearly all actives have a fitted effect of over 60% in size
Target sequence (P51450 whole entry, looked up, the tested form may be a part): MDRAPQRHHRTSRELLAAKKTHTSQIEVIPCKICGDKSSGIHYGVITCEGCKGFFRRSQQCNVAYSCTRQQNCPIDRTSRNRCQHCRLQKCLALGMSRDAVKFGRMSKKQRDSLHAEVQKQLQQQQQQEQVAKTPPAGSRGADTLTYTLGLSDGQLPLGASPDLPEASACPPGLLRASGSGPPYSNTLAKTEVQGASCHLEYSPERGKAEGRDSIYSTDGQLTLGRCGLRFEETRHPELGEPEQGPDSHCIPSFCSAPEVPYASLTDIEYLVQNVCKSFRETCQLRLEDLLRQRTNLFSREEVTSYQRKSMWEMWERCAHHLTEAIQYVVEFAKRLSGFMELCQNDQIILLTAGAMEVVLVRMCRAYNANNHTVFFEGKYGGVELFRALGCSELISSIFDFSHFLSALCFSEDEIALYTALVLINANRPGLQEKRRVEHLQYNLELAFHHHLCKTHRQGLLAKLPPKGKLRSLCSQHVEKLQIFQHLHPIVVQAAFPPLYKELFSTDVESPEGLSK
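Using a luciferase readout, inhibitors were identified by reduced reporter activity in Drosophila cells coexpressing a copper-inducible Gal4–ROR gamma fusion and UAS-driven Photinus luciferase, incubated 20 hr after 700 uM copper sulfate.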
An asterisk follows results filed as active; i = inactive; ? = inconclusive; · = no result shown. Calls come from the whole dose curve; as a rule, active = well fitted curve in the direction sought with a large enough effect; inconclusive = small, poorly fitted or top-dose-only effect, or another doubt; inactive = no such curve, though single readings can be large; an effect the other way counts as inactive or inconclusive. Potency is the fitted concentration of half-maximal effect.

SMILES	VP16 counter	ATXN2 expr inh	TGFb SMAD3 inh	HepG2 tox	S2 tox	RORg inh
COc1cccc(C#CC2=CC(=O)CC(C)(C)C2)c1	·	?	?	-70.0%	?	·
O=C(CSc1n[nH]c(-c2ccccn2)n1)Nc1cccc(Cl)c1	2.82µM*	10µM*	?	-17.1%	i	1.78µM*
COc1cc(/C=N/NC(N)=S)ccc1OC(=O)c1ccc(C)cc1	?	-8.8%	-3.6%	-15.8%	i	20µM*
CC(C)CCNc1nc(-c2ccco2)c2c(c1C#N)CCCC2	11.1%	-21.5%	12.3%	-7.3%	i	-1.9%
Cc1[nH]c2ccccc2c(=O)c1C(=O)/C=C/c1ccccc1	5.62µM*	11.2µM*	?	-50.4%	14.1µM*	5.62µM*
Cc1ccc(/C=C2/CNC/C(=C\c3ccc(C)cc3)C2=O)cc1	7.08µM*	·	·	·	·	3.55µM*
Cc1cccc(NC(=O)Cn2c(=O)n(Cc3ccccc3)c(=O)c3oc4ccccc4c32)c1C	·	3.9%	17.5%	-0.6%	i	·
CCCCNc1c(-c2ccc(OC)c(SC3CCCCC3)c2)nc2ccc(Cl)cn12	·	-20.8%	?	-28.1%	?	·
CCc1cccc(C)c1NC(=O)CCCSc1nc2ccccc2s1	-2.3%	0.0%	-9.9%	-1.0%	i	11.6%
CCCn1c(=O)c2sccc2n2c(CCCC(=O)Nc3ccccc3F)nnc12	·	·	-27.3%	-5.7%	·	·
COc1cc(C(=O)NCC(=O)OCC(=O)Nc2nnc(-c3ccccc3)o2)cc(OC)c1OC	·	0.9%	5.3%	3.3%	i	·
COc1ccc(/C=N/NC(=O)c2ccoc2C)cc1OC	11.1%	1.7%	0.0%	5.5%	i	1.5%
Cc1cc(-c2ccc(N=Nc3ccc4c(S(=O)(=O)O)cc(S(=O)(=O)O)c(N)c4c3O)c(C)c2)ccc1N=Nc1ccc2c(S(=O)(=O)O)cc(S(=O)(=O)O)c(N)c2c1O	?	·	·	·	12.6µM*	?
O=C(NCCCN1CCCCC1)c1ccc2c(c1)NC(=O)C(N1CCCCC1)S2 (configuration not stated)	-5.8%	3.2%	6.2%	-14.2%	i	10.4%
O=C(COc1ccc(Cl)cc1)Nc1nnc(C2=COCCO2)o1	-15.6%	?	3.0%	7.4%	i	12.6µM*
O=C(/C=C/c1ccccc1)NC(=S)Nc1ccccc1	2µM*	11.2%	-6.6%	-2.6%	i	?
CC(=O)N1CCc2cc(S(=O)(=O)N3CCc4ccccc4C3)ccc21	0.7%	-12.0%	-15.9%	-6.0%	i	-1.7%
OC(c1ccccc1)(c1ccccc1)C1CCN(C(=S)Nc2ccc(F)cc2)CC1	·	0.2%	-18.4%	-10.8%	i	·
Cc1ccc(O)c(NC(=O)CSc2n[nH]c(-c3ccccc3)n2)c1	?	-22.4%	?	-46.1%	i	?
CCc1ccc(NC(=O)c2ccc3c(=O)n4c(nc3c2)CCCCC4)cc1	-3.5%	?	-22.3%	-25.9%	?	13.4%
C(=N\Nc1nc2ccccc2[nH]1)/c1c[nH]c2ccccc12	10µM*	46.7%	?	1.7%	i	3.55µM*
O=C(/C=C/c1ccc(Cl)cc1)NC(=S)Nc1ccc(N2CCOCC2)c(Cl)c1	5.62µM*	?	8.0%	-12.9%	?	?
CC(C)c1c(C(=O)N2CCCCC2c2cccnc2)cnn1-c1nccc(-c2cccs2)n1 (configuration not stated)	·	·	·	·	i	·
CCCCC(=O)NC(c1ccccc1)c1ccc2cccnc2c1O (configuration not stated)	2.51µM*	?	?	-30.1%	i	1.26µM*
CCn1cc(CN2CCCC(C(=O)Nc3ccc(-c4cscn4)cc3)C2)cn1 (configuration not stated)	2.3%	-7.3%	-1.2%	-3.0%	i	7.5%
SMILES	VP16 counter	ATXN2 expr inh	TGFb SMAD3 inh	HepG2 tox	S2 tox	RORg inh
COc1ccc(OCCn2c(C(C)Oc3ccccc3)nc3ccccc32)cc1 (configuration not stated)	·	-21.2%	12.6µM*	-37.5%	i	·
C/C(CC(=O)Nc1ccc(N(C)C)cc1)=N\NC(=O)c1ccc(C(C)(C)C)cc1	3.98µM*	·	-18.0%	-31.8%	i	?
CC(C)c1nnc(NC(=O)CC(=O)Nc2ccccc2C(=O)O)s1	?	?	14.6%	-24.1%	i	11.2µM*
CC(C)(C)c1cc(CCC(=O)NNC(=S)NC(=O)c2ccccc2)cc(C(C)(C)C)c1O	12.6µM*	-12.3%	-23.3%	-25.6%	i	11.2µM*
Cc1nnc(N2CCCC(C(=O)NCCc3ccccc3)C2)c2nn(-c3ccccc3)c(C)c12 (configuration not stated)	·	-24.6%	-27.9%	-33.9%	12.6µM*	·
CC(O)CN1CCN(C(=O)CN2C(=O)NC(c3ccccc3)(c3ccccc3)C2=O)CC1 (configuration not stated)	-6.5%	?	0.4%	-11.7%	i	-39.3%
NNC(=O)c1cc2cc3ccccc3nc2s1	-10.7%	·	?	-124.5%	i	12.6µM*
CCC(C)c1cc([N+](=O)[O-])cc([N+](=O)[O-])c1OC(C)=O (configuration not stated)	0.8%	·	·	·	·	-10.8%
COc1ccc(Cl)cc1NC(=O)CNC(c1ccccc1)c1ccccc1	2.51µM*	7.2%	?	-12.5%	·	?
CC(=O)OCCNc1cc(N2CCN(C)CC2)c2noc3c2c1C(=O)c1ccccc1-3	-13.4%	?	52.5%	-5.5%	i	22.3%
COc1cccc(-c2nc(-c3cccs3)no2)c1	?	0.6%	13.6%	-7.1%	i	12.6µM*
CC(C)Oc1cccc(C(=O)NC(=S)Nc2ccccc2N2CCOCC2)c1	5.62µM*	-3.8%	-18.2%	7.2%	i	5.62µM*
CCOC(=O)N1CCC2(CC1)C(C#N)=C(N)Oc1c2sc2nc(C)cc(C)c12	?	?	-20.3%	-36.0%	·	8.91µM*
CCn1nc(C)c(CN2CCC3(CCC(CNC(=O)c4ccccc4)O3)CC2)c1C (configuration not stated)	·	·	·	·	i	·
Oc1ccccc1/C=N/NC(=S)NCCc1ccccc1	22.4µM*	-14.2%	0.0%	-31.2%	i	7.08µM*
Fc1ccc(-c2cc(-c3ccccc3)nc(-n3cccn3)n2)cc1	?	?	?	-21.7%	?	1µM*
COC(=O)CN1C(=O)CSc2ccc(S(=O)(=O)Nc3ccccc3)cc21	·	·	0.5%	-13.5%	·	·
Nc1cccc2c1C(=O)N(C1CCC(=O)NC1=O)C2=O (configuration not stated)	·	5.4%	·	·	·	·
CCc1nc(N2CCCC(C)C2)c2oc3ccccc3c2n1 (configuration not stated)	3.98µM*	-23.1%	-12.4%	-35.6%	?	-88.4%
COc1cc2c(cc1OC)CN(c1nc(CN3CCCC3)nc3sc(C)c(C)c13)CC2	-6.5%	-14.1%	-16.1%	-17.4%	i	?
COc1ccc(-c2noc(CNS(=O)(=O)c3ccc(NC(C)=O)cc3)n2)cc1	-6.5%	-8.4%	2.2%	3.6%	i	11.1%

Screening data from PubChem.
